Assay results from ChEMBL document CHEMBL1157539, “Thousands of chemical starting points for antimalarial lead identification” (Nature, 2010).

What was measured:
Type in all cases: functional
[1] = system: Plasmodium falciparum; test: GSK_TCMDC: Inhibition of Plasmodium falciparum 3D7 in whole red blood cells, using parasite LDH activity as an index of growth. Test compounds present at 2uM
[2] = system: Plasmodium falciparum; test: GSK_TCMDC: Inhibition of Plasmodium falciparum Dd2 in whole red blood cells, using parasite LDH activity as an index of growth. Test compounds present at 2uM
[3] = system: HepG2; test: GSK_TCMDC: Percent inhibition of human HepG2 cell line. Test compounds present at 10uM.

CC(C)(C)c1ccc(C(=O)Nc2ccc3nc4c(c(N)c3c2)CCCC4)cc1.Cl
Inhibition [1]: 100%
Inhibition [2]: 99%
Inhibition [3]: 21%

CC(CN(C)C)C(=O)Nc1cccc(-c2ccc(-c3nc4cc(F)ccc4[nH]3)cc2)c1 (stereo not drawn)
Inhibition [1]: 100%
Inhibition [2]: 100%
Inhibition [3]: 11%

COc1ccc(C(=O)Nc2cc(Br)c3c(c2)CNCC3)cc1Br.Cl
Inhibition [1]: 97%
Inhibition [2]: 8%
Inhibition [3]: 25%

CC(=O)Nc1csc(-c2cnc(/C=C(\C)C[C@@H]3OC[C@H](C[C@@H]4O[C@H]4[C@@H](C)[C@H](C)O)[C@@H](O)[C@H]3O)o2)c1
Inhibition [1]: 94%
Inhibition [2]: 8%
Inhibition [3]: 1%

CC(C)C[C@H](NC(=O)c1ccc(OCCN2CCOCC2)cc1)C(=O)N[C@H](/C=N/NC(=O)OC(C)(C)C)CCc1ccccc1
Inhibition [1]: 96%
Inhibition [2]: 87%
Inhibition [3]: 8%

CSc1nc2cc3c(cc2n1C(=O)c1ccc(C)cc1)OCCO3
Inhibition [1]: 99%
Inhibition [2]: 0%
Inhibition [3]: 0%

COc1ccc2nc(C)cc(Nc3ccc(Oc4ccc5ccccc5c4Cl)c(Cl)c3)c2c1
Inhibition [1]: 100%
Inhibition [2]: 98%
Inhibition [3]: 32%

COc1ccc(OCc2ccccn2)c(C2CCN(CCCCNC(=O)c3ccc(NC(=O)c4ccc(Cl)cc4)cc3)CC2)c1.Cl
Inhibition [1]: 98%
Inhibition [2]: 71%
Inhibition [3]: 18%

Br.CC(C)(C)c1ccc(OCCCON2C(N)=NC(N)=NC2(C)C)cc1
Inhibition [1]: 93%
Inhibition [2]: 76%
Inhibition [3]: 77%

COc1ccc(NC(=O)c2ccc(Br)c(C)c2)cc1N1CCN(CCCc2c[nH]c3ccccc23)CC1
Inhibition [1]: 100%
Inhibition [2]: 64%
Inhibition [3]: 21%

CC1(C)N=C(NC(=O)c2ccc([N+](=O)[O-])cc2)N=C(N)N1OCc1ccc2ccccc2c1
Inhibition [1]: 95%
Inhibition [2]: 78%
Inhibition [3]: 64%

COc1ccc(CNC(=O)c2cnc3c(O)cccc3c2Nc2cccc(NC(=O)c3ccc(F)cc3)c2)cc1.O=C(O)C(F)(F)F
Inhibition [1]: 91%
Inhibition [2]: 65%
Inhibition [3]: 50%

Cc1ccccc1C1CCN(C2CCC(NC(=O)/C=C/c3cccc(Cl)c3)CC2)CC1 (stereo not drawn)
Inhibition [1]: 98%
Inhibition [2]: 34%
Inhibition [3]: 70%

NC(=O)c1ccc(NC(=O)CN(Cc2ccc(Cl)cc2)S(=O)(=O)c2ccccc2)cc1
Inhibition [1]: 90%
Inhibition [2]: 75%
Inhibition [3]: 2%

Cc1cc(N[C@@H](Cc2ccccc2)C(=O)NCc2cccs2)nc(NCCc2ccccn2)n1.O=C(O)C(F)(F)F
Inhibition [1]: 93%
Inhibition [2]: 49%
Inhibition [3]: 0%

COc1cccc(-c2ccc3ccnc(N)c3c2)c1.O=C(O)C(F)(F)F
Inhibition [1]: 100%
Inhibition [2]: 93%
Inhibition [3]: 40%

Cc1cc2nc(-c3ccc(C(=O)NCc4cccc(F)c4)cc3)[nH]c2cc1C
Inhibition [1]: 91%
Inhibition [2]: 6%
Inhibition [3]: 0%

O=C(NC1CCCCC1)N(Cc1ccc(-c2cccc(CNCc3ccc4c(c3)OCO4)c2)cc1)C1CCN(Cc2ccccc2)CC1.O=C(O)C(F)(F)F
Inhibition [1]: 100%
Inhibition [2]: 72%
Inhibition [3]: 23%

Cc1cc(N[C@@H](Cc2ccccc2)C(=O)NCc2cccs2)nc(NCCc2ccc(F)cc2)n1.O=C(O)C(F)(F)F
Inhibition [1]: 100%
Inhibition [2]: 83%
Inhibition [3]: 3%

C=CCOc1ccc(C(=O)Nc2nonc2-c2ccc(OC)c(OC)c2)cc1
Inhibition [1]: 100%
Inhibition [2]: 91%
Inhibition [3]: 2%

CCn1nc(C(=O)NC2CCOc3ccccc32)c2ccccc2c1=O (stereo not drawn)
Inhibition [1]: 86%
Inhibition [2]: 59%
Inhibition [3]: 13%

Cl.Nc1c2c(nc3ccc(NC(=O)Cc4ccccc4)cc13)CCCC2
Inhibition [1]: 100%
Inhibition [2]: 0%
Inhibition [3]: 9%

O=C(Nc1ccc(Oc2ccccc2)cc1)N[C@H]1CCN(Cc2ccc(OCCCN3CCCCC3)cc2)C1
Inhibition [1]: 100%
Inhibition [2]: 6%
Inhibition [3]: 13%

O=C(O)c1ccc2nc(-c3ccccn3)c(-c3ccccn3)nc2c1
Inhibition [1]: 97%
Inhibition [2]: 18%
Inhibition [3]: 3%

CCCCNC(=O)[C@H](CC1CCCCC1)NC(=O)c1ccc(O)c(-c2ccc(OC)cc2)c1
Inhibition [1]: 89%
Inhibition [2]: 12%
Inhibition [3]: 0%

O=C(NCCCc1ccccc1)c1csc(C2CCCN(C(=O)c3ccc(O)c(-c4cccc5ccccc45)c3)C2)n1 (stereo not drawn)
Inhibition [1]: 97%
Inhibition [2]: 98%
Inhibition [3]: 3%

CCC(C)(C)n1c(C)cc2c3c(N)nc(N)nc3ccc21
Inhibition [1]: 97%
Inhibition [2]: 85%
Inhibition [3]: 69%

Cc1cccc2c(/C=C/C(=O)NC3CCC(CCN4CCc5ccc(C#N)cc5CC4)CC3)c[nH]c12.Cl (stereo not drawn)
Inhibition [1]: 91%
Inhibition [2]: 49%
Inhibition [3]: 18%

Cc1ccc2[nH]c(-c3ccccc3Nc3ccnc4cc(-c5nccs5)ccc34)nc2c1.Cl
Inhibition [1]: 100%
Inhibition [2]: 100%
Inhibition [3]: 40%

Cc1ccc(Cn2nc(Cl)c(N3CCCNCC3)cc2=O)cc1NC(=O)Nc1ccc(-c2ccccc2)cc1.O=C(O)C(F)(F)F
Inhibition [1]: 100%
Inhibition [2]: 55%
Inhibition [3]: 90%

Cl.N=C(N)NN=Cc1ccc2c(c1)Cc1ccccc1-2
Inhibition [1]: 100%
Inhibition [2]: 81%
Inhibition [3]: 72%

CCN1CCN(c2cc(C)c3cc(NC(=O)c4ccc(OC)c(OC)c4)ccc3n2)CC1
Inhibition [1]: 90%
Inhibition [2]: 23%
Inhibition [3]: 28%

COc1ccccc1Oc1c(N(C)S(=O)(=O)c2ccc(C(C)C)cc2)nc(C(F)(F)F)nc1N(C)S(=O)(=O)c1ccc(C(C)C)cc1
Inhibition [1]: 94%
Inhibition [2]: 98%
Inhibition [3]: 4%

CCCc1cn2c3c(cc(C(=O)N[C@@H](Cc4ccccc4)[C@H](O)CNC4CCOCC4)cc13)N(C)S(=O)(=O)CC2.O=CO
Inhibition [1]: 99%
Inhibition [2]: 98%
Inhibition [3]: 1%

O=C(/C=C/c1ccc(Cl)c(Cl)c1)NCCCCCN1CCC(CCNC(=O)C2(c3ccc(Cl)cc3)CC2)CC1
Inhibition [1]: 91%
Inhibition [2]: 16%
Inhibition [3]: 96%

N#Cc1ccc(-c2ccc(C(=O)NCCCCN3CCC(c4ccc5c(c4OCc4ccccn4)CCCC5)CC3)cc2)cc1
Inhibition [1]: 96%
Inhibition [2]: 39%
Inhibition [3]: 37%

CNCCNCc1ccc(-c2ccc(-c3nc4cccc(C)c4[nH]3)s2)cc1.O=C(O)C(F)(F)F
Inhibition [1]: 97%
Inhibition [2]: 26%
Inhibition [3]: 16%

CO/C(=C\C=C\c1cc2cc(Cl)c(Cl)cc2[nH]1)C(=O)NC1CCN(CCNc2ccccc2)CC1
Inhibition [1]: 100%
Inhibition [2]: 98%
Inhibition [3]: 60%

COc1ccc(-c2c(C(F)(F)F)nn(C)c2NC(=O)Nc2ccc(F)cc2F)cc1
Inhibition [1]: 100%
Inhibition [2]: 99%
Inhibition [3]: 8%

Cc1ccc(S(=O)(=O)N(CCCNCc2cccc(O)c2)c2ccccc2)cc1
Inhibition [1]: 95%
Inhibition [2]: 94%
Inhibition [3]: 6%

CNCc1cccc2nc(-c3csc(Cc4cc(Cl)ccc4OCC(C)C)n3)[nH]c12
Inhibition [1]: 100%
Inhibition [2]: 33%
Inhibition [3]: 9%

Cl.Cl.N=C(N)c1cccc(-c2cc(-c3cccc(C(=N)N)c3)on2)c1
Inhibition [1]: 96%
Inhibition [2]: 78%
Inhibition [3]: 8%

COCc1nc(N)nc(N)c1-c1ccc(Cl)c(Cl)c1
Inhibition [1]: 84%
Inhibition [2]: 1%
Inhibition [3]: 4%

Cc1ccccc1C1CCN(c2ncc(C(=O)NC3CC3)cc2Cl)CC1.O=C(O)C(F)(F)F
Inhibition [1]: 96%
Inhibition [2]: 96%
Inhibition [3]: 22%

Clc1cc(Cl)c2cc(CNCCCNc3ccc4ccccc4n3)[nH]c2c1.O=C(O)C(F)(F)F
Inhibition [1]: 99%
Inhibition [2]: 54%
Inhibition [3]: 98%

COc1ccc(C)c(Nc2ccnc(Nc3ccc(-c4cnc[nH]4)cc3)n2)c1.Cl
Inhibition [1]: 97%
Inhibition [2]: 6%
Inhibition [3]: 40%

Cl.O=C(Nc1ccc(Cl)c(Cl)c1)Nc1ccc2nccc(N3CCNCC3)c2c1
Inhibition [1]: 99%
Inhibition [2]: 62%
Inhibition [3]: 18%

CN1CCN(CCCN(Cc2cccc(-c3ccc(CNCCc4ccccc4)cc3)c2)C(=O)Nc2ccccc2)CC1.O=C(O)C(F)(F)F
Inhibition [1]: 100%
Inhibition [2]: 91%
Inhibition [3]: 61%

Br.CCCCCCCCc1c(C)nc(C)c(Br)c1O
Inhibition [1]: 96%
Inhibition [2]: 92%
Inhibition [3]: 0%

Cc1ccc2nc(C)cc(N/N=C/c3ccc([N+](=O)[O-])o3)c2c1
Inhibition [1]: 100%
Inhibition [2]: 99%
Inhibition [3]: 15%

COc1ccc(-c2csc(NC(=O)CCC(=O)O)n2)cc1OC
Inhibition [1]: 94%
Inhibition [2]: 0%
Inhibition [3]: 63%

COc1ccc(-c2cccc(NC(=O)c3ccc(F)cc3)c2)cc1CNC(C)C.O=C(O)C(F)(F)F
Inhibition [1]: 83%
Inhibition [2]: 9%
Inhibition [3]: 32%

CC(=O)Nc1ccc(OCCCN(Cc2ccccc2C(F)(F)F)c2ccc(C(F)(F)F)c(C#N)c2)c(Cl)c1
Inhibition [1]: 85%
Inhibition [2]: 43%
Inhibition [3]: 5%

CC1(C)NC(N)=NC(=N)N1OCc1ccc2ccccc2c1CON1C(=N)N=C(N)NC1(C)C
Inhibition [1]: 96%
Inhibition [2]: 12%
Inhibition [3]: 8%

CN(C)Cc1ccc(-c2cccc(Nc3nccc(NCC(O)c4ccccc4)n3)c2)cc1 (stereo not drawn)
Inhibition [1]: 100%
Inhibition [2]: 100%
Inhibition [3]: 74%

Cc1cc(CNCCCCCNCc2cccc([N+](=O)[O-])c2)ccc1O
Inhibition [1]: 98%
Inhibition [2]: 0%
Inhibition [3]: 14%

N#Cc1ccc(N/C(=N\c2ccc(-c3ccccc3)cc2)NC2CCCc3ccccc32)c(O)c1 (stereo not drawn)
Inhibition [1]: 99%
Inhibition [2]: 98%
Inhibition [3]: 0%

Br.COc1ccc2c(c1)CCCC2C(C)NCC(O)c1cccc(C(F)(F)F)c1 (stereo not drawn)
Inhibition [1]: 99%
Inhibition [2]: 99%
Inhibition [3]: 3%

O=C(Nc1cccc(Cl)c1N1CCOCC1)C(Cl)(Cl)Cl
Inhibition [1]: 96%
Inhibition [2]: 95%
Inhibition [3]: 3%

CC1CCN(CCNC(=O)c2ccc3c(=O)n(Cc4ccc(Cl)cc4)c(=S)[nH]c3c2)CC1
Inhibition [1]: 100%
Inhibition [2]: 75%
Inhibition [3]: 6%

CC(C)COc1ccc(Cl)cc1Cc1ccc(-c2nc3cc(N4CCN(C)CC4)ccc3[nH]2)o1.Cl
Inhibition [1]: 100%
Inhibition [2]: 41%
Inhibition [3]: 6%
